Pin1 inh – human Pin1 inhibition; Pin1 FP peptide displacement, HiFluor488, 10 min; hit rate 0.009% among 390,000; Q13526; Potency, µM (series often up to 115 µM), hits mostly inhibitors; active = well fitted inhibition curve with a large enough effect in the polarisation, with a control signal flat, not every such curve was filed as active; inconclusive = small, poorly fitted or top-dose-only effect, or effect the other way, or a change in a side signal; inactive = no such curve, though single readings can be large or run the other way; the % refers to the polarisation
TDP1 block – inhibitors of human tyrosyl-DNA phosphodiesterase TDP1 | Q9NUW8 | hit rate 0.28% among 350,000 | recombinant TDP1, AlphaScreen DNA substrate cleavage | Potency, µM (top dose mostly 130 µM), usual class: inhibitors | AID 485290; note: nearly all actives have a fitted effect of over 40% in size
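Here, a 5' biotin and 3' phosphotyrosine-FITC DNA oligonucleotide reports Tdp1 activity: intact substrate bridges AlphaScreen beads, while cleavage leaves a 3' phosphate and drops signal. All incubations at room temperature.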
PLK1 PBD inh – blocks phosphopeptide binding to human PLK1 polo-box domain. P53350. Plk1 PBD binding of FITC phosphopeptide, fluorescence polarization. Potency, µM, hits mostly inhibitors. hit rate 2.8% among 360,000. AID 720504; note: series mostly up to about 57 µM; nearly all actives have a fitted effect of over 65% in size
Target sequence (P53350 whole entry, looked up, the tested form may be a part): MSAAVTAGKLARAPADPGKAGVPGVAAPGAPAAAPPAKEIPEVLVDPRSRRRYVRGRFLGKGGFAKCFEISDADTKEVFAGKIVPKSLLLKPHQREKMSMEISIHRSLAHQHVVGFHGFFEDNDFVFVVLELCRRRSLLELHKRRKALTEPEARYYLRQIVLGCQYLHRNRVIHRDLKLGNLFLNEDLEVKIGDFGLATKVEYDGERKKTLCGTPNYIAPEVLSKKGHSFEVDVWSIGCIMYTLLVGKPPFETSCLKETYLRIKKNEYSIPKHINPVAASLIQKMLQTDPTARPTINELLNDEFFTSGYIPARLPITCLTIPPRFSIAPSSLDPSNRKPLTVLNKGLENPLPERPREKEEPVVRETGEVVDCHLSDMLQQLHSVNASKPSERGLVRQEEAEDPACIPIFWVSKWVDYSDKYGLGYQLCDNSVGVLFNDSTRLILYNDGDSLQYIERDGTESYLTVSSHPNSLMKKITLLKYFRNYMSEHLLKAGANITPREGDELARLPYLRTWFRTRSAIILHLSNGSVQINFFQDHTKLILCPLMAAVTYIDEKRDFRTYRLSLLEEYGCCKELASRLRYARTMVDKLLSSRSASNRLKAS
Tb PFK inh – blocks T. brucei phosphofructokinase; T. brucei PFK, ADP-Glo luminescence; O15648; hit rate 0.17% among 330,000; Potency, µM (highest dose often 57.5 µM), hits mostly inhibitors; note: nearly all actives have a fitted effect of over 60% in size
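Luminescent ADP detection (ADP-Glo, two-step: ATP depletion then ADP-to-ATP conversion for luciferase) reported PFK activity after 45 min room-temperature reaction of 1.25 nM enzyme with 0.5 mM F6P and 0.1 mM ATP at pH 8.0.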
VDR inhibitor – inhibitors of human vitamin D receptor; P11473; VDR-SRC2-3 peptide fluorescence polarization, 2 h; Potency, µM, hits mostly inhibitors; hit rate 0.93% among 400,000; AID 504847
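After 23 nl compound addition and a short centrifugation, plates sat for 2 hours at ambient temperature; polarization of fluorescence then indicated loss of VDR binding to peptide SRC2-3.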
S-ASM inh – inhibitors of human secretory acid sphingomyelinase. P17405. AID 504937. Potency, µM (highest dose often 57.5 µM), hits mostly inhibitors. placental ASM, HMU-PC fluorogenic substrate, 60 min. hit rate 0.006% among 340,000
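Fluorescence read-out (Ex 386 nm, Em 447 nm) after stopping the reaction at pH 10. Enzyme: ASM from human placenta; substrate HMU-PC0, 9 uM final; 60 min, 37 °C. Compound preincubation 10 min, ambient temperature.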
Numbers stand for hits; . = inactive; ? = inconclusive; / = no result given. Most compounds without a hit are left out; they make up all but 3.1% or so of the library. Unless noted, calls come from the whole dose curve; as a rule, active = well fitted curve in the direction sought with a large enough effect; inconclusive = small, poorly fitted or top-dose-only effect, or another doubt; inactive = no such curve, though single readings can be large; an effect the other way counts as inactive or inconclusive.

SMILES | Pin1 inh | TDP1 block | PLK1 PBD inh | Tb PFK inh | VDR inhibitor | S-ASM inh
COc1ccc(C2Nc3ccccc3C(=O)N2NS(C)(=O)=O)c(OC)c1 (stereo unspecified) | . | / | 21µM | . | ? | .
COc1ccc(C(=O)N/C(=C\c2cn(C)c3ccccc23)C(=O)N2CCN(C)CC2)cc1OC | . | . | 27µM | . | ? | .
O=C1c2ccccc2C(=O)N1Cc1ccncc1 | . | . | / | / | / | /
COc1cc(NS(=O)(=O)c2ccc(N/C=C\C(=O)c3ccc(C)cc3)cc2)nc(OC)n1 | . | / | 3.4µM | / | . | .
Cc1cc(C)n2ncc(C(=O)NC(C)C)c2n1 | . | / | / | / | / | /
COc1ccc(NC(=S)NC(NC(=O)c2cccc(Cl)c2)C(Cl)(Cl)Cl)c([N+](=O)[O-])c1 (stereo unspecified) | ? | . | . | . | . | .
C=Cc1c(C)/c2[n-]/c1=C\c1[n-]c(c(CC)c1C)/C=c1\[n-]c3c(c1C)C(=O)C(C(=O)[O-])C=3c1[n-]c(c(C)c1CCC(=O)[O-])\C=2.[Cu].[Na+].[Na+] (stereo unspecified) | / | ? | / | / | 32µM | /
CCOC(=O)N1CCN(C(=O)c2ccc([N+](=O)[O-])cc2Cl)CC1 | ? | / | 23.8µM | . | ? | .
COc1ccc(N(C(=O)c2ccn[nH]2)C(C(=O)NC(C)(C)C)c2ccc(F)cc2)cc1 (stereo unspecified) | . | . | . | . | . | .
O=C(OCC(=O)N(C1CCCCC1)C1CCCCC1)c1ccncc1 | . | . | 21.2µM | . | . | .
COC(=O)CC[C@H](N)C(=O)O | / | . | / | / | . | /
COc1cc(C(=S)N2CCCC2)ccc1OS(=O)(=O)c1ccc(NC(C)=O)cc1 | . | . | . | . | . | .
O=C(/C=C/c1c(Cl)nc2ccccn12)N1CCN(c2ccccc2F)CC1 | . | . | . | . | . | .
Cc1nc(-c2ccc(Cl)cc2)sc1CCNC(=O)c1ccco1 | . | . | / | / | . | /
O=[N+]([O-])c1ccccc1S(=O)(=O)N1CCN(c2nc(-c3cccs3)nc3ccccc23)CC1 | . | . | / | / | . | /
CC(=O)C1=C(O)C(=O)N(c2ccc(S(N)(=O)=O)cc2)C1c1cccc([N+](=O)[O-])c1 (stereo unspecified) | . | . | 26.7µM | . | . | .
O=C(O)[C@H](Cc1ccccc1)NC(=O)C(c1ccccc1)(c1ccccc1)c1ccccc1 | . | . | 26.7µM | . | . | .
COc1cccc(/C=C2/CCC(CN(C)C)C2=O)c1 (stereo unspecified) | . | / | 3.4µM | / | 40µM | .
CCCN(CC1CCCO1)C(=O)CCc1nnc(CCc2ccc(OC)cc2)o1 (stereo unspecified) | . | . | 13µM | . | ? | .
COC(=O)c1ccn(CSc2c(F)c(F)cc(F)c2F)n1 | . | . | . | . | . | .
COc1ccc2[nH]c3c(=O)n(CCCCC(=O)N4CCCC4)c(=S)[nH]c3c2c1 | . | . | . | . | . | .
COc1ccccc1CNC(=O)C12CC3CC(CC(C3)C1)C2 | . | / | 27µM | . | . | .
Cc1ccc(NC(=O)CCCN2C(=O)COc3ccc(C)cc32)c(Cl)c1 | . | . | / | / | . | /
O=C(CSc1ccc(-c2ccco2)nn1)NCc1ccc(F)cc1 | . | . | . | . | . | .
COc1ccc(SCCN2CCN(CCc3ccccc3)CCC2=O)cc1 | . | / | / | / | ? | /
SMILES | Pin1 inh | TDP1 block | PLK1 PBD inh | Tb PFK inh | VDR inhibitor | S-ASM inh
Cc1ccc(-c2nnn(CC(=O)NCC3COCCO3)n2)o1 (stereo unspecified) | . | . | 30µM | . | . | .
COc1ccc(C(=O)CSc2nnc(-c3ccco3)n2CC2CCCO2)cc1 (stereo unspecified) | . | . | . | . | . | .
CCOC(=O)Oc1ccc(/C=C2\N=C(C)OC2=O)cc1 | . | / | . | . | 20µM | .
C[N+]1(CC(=O)OCCCC2CCCCC2)CCCC1 | . | . | 29.9µM | . | . | .
COc1ccc(C2=NS(=O)(=O)N(C)C(C(=O)Nc3ccc(C)cc3)=C2)cc1 | . | / | . | . | . | .
Cc1ccc(C(=O)c2ccc(C)cc2)cc1 | . | . | . | . | . | .
Cc1cccc(NC(=S)N2CCN(Cc3ccccc3)CC2)c1C | . | . | . | . | . | .
COc1ccc(CCn2c(-n3nc(C)cc3C)nc3c2c(=O)[nH]c(=O)n3C)cc1 | . | / | 3µM | / | . | .
CCCNC(=O)c1nc(C)n(-c2ccc([N+](=O)[O-])cc2)n1 | . | . | 27µM | . | . | .
CSc1cc(-c2ccccc2)n(Cc2ccc(Cl)cc2Cl)c(=O)c1C#N | . | . | 3.4µM | . | . | .
COc1ccccc1N(Cc1cc(=O)[nH]c2ccccc12)C(=O)c1cccc([N+](=O)[O-])c1 | . | . | 29.9µM | . | ? | .
CN(C)C(=O)c1ccc(-c2nc(N(C)Cc3ccco3)c3ccccc3n2)cc1 | / | . | / | / | ? | /
NC(=O)c1cccnc1Oc1cccc(Cl)c1 | . | . | 27µM | . | ? | .
CC(=O)OCC(NC(=O)C1CCCN1C(=O)OC(C)(C)C)C1OC(n2ccc(=O)[nH]c2=O)C(OC(C)=O)C1OC(C)=O (stereo unspecified) | . | . | / | / | . | /
COc1cc(=O)[nH]c(SC(C)C(=O)Nc2nc3c(s2)CCCC3)n1 (stereo unspecified) | . | . | . | . | . | .
NCc1ccc2[nH]c(=O)[nH]c2c1 | . | . | . | . | ? | .
C/C(CC1CC(COCC(C)C)OC1=O)=N\Nc1nc(-c2ccccc2)cs1 (stereo unspecified) | . | . | 21µM | . | ? | .
Cc1ccc(NC(=O)c2ccc(Cn3cc(Cl)cn3)o2)c(C)c1 | / | . | / | . | / | /
CCN1CC=C2C(C#N)=C(N)C(C#N)(C#N)C(CCc3ccccc3)C2C1 (stereo unspecified) | ? | . | ? | . | ? | .
COc1cccc([C@@H]2Oc3ccc(OC)cc3C(=O)[C@H]2OC(=O)NCCc2ccc(OC)c(OC)c2)c1 | / | . | / | / | . | /
COC(=O)c1ccccc1NC(=O)CSc1nnc2cc(C)c3cc(C)cc(C)c3n12 | . | . | / | / | . | /
CN(C(=O)c1ccc2c(c1)N(Cc1ccccc1F)C(=O)c1ccccc1S2(=O)=O)C1CCCCC1 | . | . | / | / | . | /
O=C(c1cnc(N2CCOCC2)c2ccccc12)N1CCN(c2ccc(F)cc2)CC1 | . | . | / | / | . | /
O=C(NNc1ccccc1)Nc1cc(Cl)ccc1Cl | . | / | . | / | 39.8µM | .
CCOc1ccccc1CNc1ccc(O)cc1 | . | . | ? | . | 40µM | .
Cc1ccc(NC(=O)CN2C(=O)C3(SCC(=O)N3c3ccc(F)c(F)c3)c3ccccc32)c(C)c1 (stereo unspecified) | . | . | / | / | . | /
COc1cccc(OCCOc2ccc(/C=C3\C(=N)N4N=C(S(C)(=O)=O)SC4=NC3=O)cc2OC)c1 | . | / | ? | . | . | .
COc1ccc(NC(=O)c2cccc(N3C(=O)C4C5C=CC(C6CC56)C4C3=O)c2)cc1 (stereo unspecified) | . | . | . | . | . | .
